Pf apPOL inh: Pf-apPOL inhibitors, biochemical, fluorescence. Recombinant Pf-apPOL, molecular beacon fluorescence, 1.5 h. inhibition, % at 10 µM. 210,000 tested, 0.25% active
mHTT CaM bind: mutant huntingtin-calmodulin interaction inhibitors – biochemical, AlphaScreen, primary screen. 190,000 tested, 3.6% active. AlphaScreen His-mHTT/GST-CaM binding, luminescence. inhibition, % at 15 µM. AID 1671202, 2021
A number is an active result; – = inactive; · = not tested or not shown. The list is not random: actives were taken first. Their share in the collection is about 3.5%. Rule as the data show it: active = inhibition above about 50%; inactive = the rest.

SMILES	Pf apPOL inh	mHTT CaM bind
NC(=O)c1cc2nc3c(c(C(F)(F)F)n2n1)CCc1ccccc1-3	–	–
CCOCC(=O)N1CCC(c2cnn(-c3ccc(C)cc3)c2)CC1	–	–
COc1cccc(C(=O)Nc2c3c(nn2-c2cccc(C)c2)CSC3)c1	–	53
COCCN1C(=O)Cc2ccccc2C1C(=O)N1CCN(c2cccc(Cl)c2)CC1 (stereo not drawn)	–	67.1
O=C(c1cccc2c1NC(c1ccc(Cl)cc1Cl)C1CC=CC21)N1CCOCC1 (stereo not drawn)	–	–
COc1ccc(S(=O)(=O)NCCC2CCN(C(=O)c3ccccc3)CC2)cc1Cl	–	–
COCCNC(=O)C1CCCc2c1[nH]c1ccccc21 (stereo not drawn)	–	–
O=C(NCc1cccnc1)c1ccc(N2CCN(c3ccccn3)CC2)c([N+](=O)[O-])c1	–	–
COc1cccc(C2CC(c3cc(C)ccc3C)=NN2C(=O)CN2CCCCC2)c1 (stereo not drawn)	–	67
COc1ccc(N2CCN3c4cc(OC)ccc4CC(C(=O)NC4CC4)C3C2)cc1 (stereo not drawn)	–	–
O=C1C(=Cc2cc(Cl)cc3c2OCOC3)Oc2c1ccc(O)c2CN1CCCC1	–	–
COc1ccccc1C(NC(=O)C(C)C)c1cc(Cl)c2cccnc2c1O (stereo not drawn)	–	–
O=C(CN(c1ccccc1)S(=O)(=O)c1ccc(Cl)cc1)Nc1ccc2c(c1)OCO2	–	–
CC(=O)NC(CCS(C)(=O)=O)C(=O)Nc1ccc(OC(F)(F)F)cc1 (stereo not drawn)	–	–
COc1cccc(-c2nc(-c3ccsc3)c(-c3ccccc3)[nH]2)c1OC	–	–
CCN(CC)C(=O)c1cc2c(s1)CCC(C(=O)Nc1cccc(OC)c1)C2 (stereo not drawn)	–	–
O=S1(=O)N=C(Nc2ccccc2O)c2ccccc21	–	–
O=C1C(=CC=Cc2ccco2)SC(=S)N1C1CCCCC1	–	78
COc1ccccc1C1C2=C(CCCC2=O)Nc2nc(-c3cccc(C)c3)nn21 (stereo not drawn)	–	–
CN1CCN(C(=O)C2CN(C(=O)C3CC3)CC2c2cccc(C(F)(F)F)c2)CC1 (stereo not drawn)	–	–
NC(=O)c1oc2ccccc2c1NC(=O)C1CCCN1S(=O)(=O)c1ccc(F)cc1 (stereo not drawn)	–	67
O=C(O)CCCN1C(=O)C(=CC=Cc2ccccc2)SC1=S	–	–
CCN(CC)c1ccc(C(NC(=O)C(C)C)c2ccc3cccnc3c2O)cc1 (stereo not drawn)	–	100
Cc1cc(NS(=O)(=O)c2cccs2)n[nH]1	–	·
Cc1nc(C)c2c(n1)N(CC1CCCO1)C(=O)CC2 (stereo not drawn)	–	–
SMILES	Pf apPOL inh	mHTT CaM bind
Oc1c(C(Nc2cccc(Cl)c2)c2ccncc2)ccc2cccnc12 (stereo not drawn)	–	100
Clc1nc(NCCN2CCOCC2)nc(Nc2ccc(I)cc2)n1	–	–
COc1cc(CNc2ccc(C)c(C)c2)cc(OC)c1	–	69
CCCCN(C)S(=O)(=O)c1ccc(C(=O)Nc2nnc(C3CC3)o2)cc1	–	–
COc1ccc(CC(=O)NCCn2c(C)cc3ccccc32)cc1OC	–	–
Cn1cnc2ccc(-c3noc(Cc4cccs4)n3)cc21	–	–
NS(=O)(=O)c1ccc(CCNC(=O)Cn2c(=O)oc3cc(Cl)ccc32)cc1	–	–
O=C(Cc1nc(-c2ccccn2)n[nH]1)Nc1ccccc1	–	73
COCCNC(=O)C1Cc2ccccc2N2CCN(c3cccc(Cl)c3)CC12 (stereo not drawn)	–	57
CC1(C)CC(=C2C(=O)c3ccccc3C2=O)C=C2c3ccccc3C(=O)C21 (stereo not drawn)	–	65
Cc1c(Cl)cccc1NC(=O)CCN1CCN(C/C=C/c2ccccc2)CC1	–	50
CC(C)(C)n1nc2c(c1NC(=O)c1cccc(Br)c1)CSC2	–	53
CCC(=O)NC(c1ccc(OC)c(OC)c1)c1cc(Cl)c2cccnc2c1O (stereo not drawn)	–	100.0
CC(C)c1ccc(NC(=O)N2CCCN(CCOc3ccccc3)CC2)cc1	–	·
Cc1cccc(NC(=O)CSc2cn(C)c3ccccc23)c1C	–	–
O=C1c2ccc(Br)cc2C(=O)N1CNc1ccc(Br)cc1	–	–
O=C(CCc1ccccc1)N1CCC(Nc2cccnc2)C1 (stereo not drawn)	–	–
Cc1ccccc1CN1CCCN(c2ncccc2-c2nc(C3CC3)no2)CC1	–	–
CN1c2cc(C(=O)N3CCc4ccccc4C3)ccc2C(=O)N2CCCCC21 (stereo not drawn)	–	93
CC(C)CN1CCc2nc(N3CCOCC3)nc(Oc3ccccc3F)c2C1	–	–
CC1(C)Cc2c(sc3nc(SCC(=O)O)n(-c4ccccc4)c(=O)c23)CO1	–	–
Cc1ccc(C(=O)Nc2cnc(N3CCOCC3)nc2)c(C)c1	–	–
Cc1ccc2nc(C(=O)NCCN3CCCCC3)cn2c1	–	–
CCc1ccc(S(=O)(=O)N2CCCC2c2nc(-c3ccc(Cl)cc3)no2)cc1 (stereo not drawn)	–	–

Assay outcomes: PubChem BioAssay, University of Kansas High Throughput Screening Laboratory
